Assay outcomes deposited in PubChem BioAssay by Broad Institute.
C diff growth: C. difficile growth inhibitors, primary screen, HTS | AID 1259249, 2017 | Clostridium difficile clinical isolate growth, OD600, 24 h; active compounds read low | growth activity, negative = inhibition, % at 16 µg/mL (by protocol) | 86,000 compounds, 0.25% hits;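 active means mean growth activity at or below -80% and every replicate also at or below -80%; inconclusive means mean at or below -80% but some replicate above -80%; inactive means mean growth activity above -80%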;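 further: 0% = DMSO wells and -100% = levofloxacin 16 µg/mL wells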
Pf Dd2 growth: P. falciparum Dd2 growth inhibitors, primary screen, SYBR Green fluorescence, single dose replicates | 72 h; active compounds read low | activity change, % at 10 µM | 94,000 compounds, 2.3% hits | AID 1159554, 2015; in the data active means activity change below about -80%; inconclusive means no clear call, values can overlap the other calls
T cruzi growth-1: T. cruzi intracellular proliferation inhibitors, primary screen, cell-based, beta-gal Tulahuen parasites, NIH3T3 host, luminescence | T. cruzi beta-gal in NIH3T3, GalScreen luminescence, 90 h | inhibition, % at 8.34 µM | 77,000 compounds, 5.9% hits | AID 624255, 2012;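 active means mean inhibition above about 93%, with at least 55% of replicates each passing it, limit read from the data, passing the limit was not always enough; inconclusive means only one of those two conditions holds; inactive means neither condition holds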
T cruzi growth-2: T. cruzi intracellular proliferation inhibitors, confirmation, cell-based, NIH3T3 host, beta-gal parasite, luminescence, cherry-pick. inhibition, % at 8.35 µM. 5,600 compounds, 72% hits. shares compounds with T cruzi growth-1. T. cruzi beta-gal in NIH3T3, GalScreen luminescence, 90 h;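 active means mean replicate inhibition above about 95% and at least 55% of replicates individually reaching it, limit read from the data; inconclusive means only one of the two criteria is met; inactive means neither criterion is met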
T cruzi growth-3: inhibitors of intracellular T. cruzi replication, confirmation, NIH3T3 host cells, beta-gal parasites, cherry-pick, set 2. T. cruzi beta-gal in NIH3T3, GalScreen luminescence, 90 h. inhibition, % at 2.09 µM. AID 651740, 2012. 5,600 compounds, 21% hits. shares compounds with T cruzi growth-1;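 active means mean inhibition above about 95%, with at least 55% of replicates also reaching it, limit read from the data; inconclusive means meets just one of the two conditions; inactive means meets neither condition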;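 further: plate controls were neutral control median for no effect and positive control median for full effect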
NIH3T3 tox: cytotoxicity in mouse NIH/3T3 fibroblasts, confirmation, cytotoxicity control for T. cruzi proliferation inhibitor project, cell-based, cherry-pick, single point; AID 651742, 2012; NIH/3T3 viability, CellTiter-Glo ATP luminescence, 90 h; cytotoxicity (signal decrease), % at 8.35 µM; shares compounds with T cruzi growth-1; 5,600 compounds, 14% hits;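 active means mean signal decrease across replicates above about 35% based on untreated-well scatter, with enough replicates individually passing, limit read from the data; inconclusive means no rule stated though some were filed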;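 further: 0% = median of neutral control wells and 100% = median of positive control wells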
NIH3T3 tox 2: NIH/3T3 fibroblast cytotoxicity, confirmation, cytotoxicity control, cell-based, cherry-pick, single point, set 2; shares compounds with T cruzi growth-1; NIH/3T3 viability, CellTiter-Glo ATP luminescence, 90 h; inhibition, % at 24.9 µM; 5,600 compounds, 56% hits;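 active means mean loss of cell viability signal at or above a set limit, and enough replicates individually reaching it; inconclusive means meets only the mean limit or only the replicate share; inactive means meets neither condition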;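 further: 0% = median of neutral control wells and 100% = median of positive control wells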
Numbers without * were called inactive; ? = inconclusive; nt = not tested or not shown. Most compounds without a hit are left out; they make up all but 6.8% or so of the library.

SMILES	C diff growth	Pf Dd2 growth	T cruzi growth-1	T cruzi growth-2	T cruzi growth-3	NIH3T3 tox	NIH3T3 tox 2
COc1ccc(CN(C)C[C@H]2Oc3ccc(NC(=O)CCCCCC(=O)Nc4ccccc4N)cc3CC(=O)N([C@H](C)CO)C[C@H]2C)cc1	-17	-39	24	nt	nt	nt	nt
COc1ccccc1-c1cn(CC[C@@H]2CC[C@H](NC(=O)C3CCCCC3)[C@H](CO)O2)nn1	-3	-19	9	nt	nt	nt	nt
CN(C)CCCNC(=O)C[C@@H]1CC[C@H]2[C@@H](COC[C@@H](O)CN2CC2CCCC2)O1	8	nt	80	nt	nt	nt	nt
C[C@@H]1CCCCO[C@@H](CN(C)C(=O)c2ccccc2)[C@H](C)CN([C@H](C)CO)C(=O)c2cc(NC(=O)Nc3ccc(C(F)(F)F)cc3)ccc2O1	-7	-57	?	103*	117*	-7	9
C[C@H]1CCCCO[C@H](CN(C)Cc2ccc(C(F)(F)F)cc2)[C@@H](C)CN([C@@H](C)CO)C(=O)c2cc(NC(=O)c3ccccc3)ccc2O1	19	-42	74	nt	nt	nt	nt
CCNC(=O)Nc1ccc2c(c1)C(=O)N(C)[C@@H]1CC[C@H](CC(=O)N[C@@H](C)c3ccccc3)O[C@@H]1CO2	0	nt	43	nt	nt	nt	nt
COc1ccc(NC(=O)N(C)C[C@@H]2Oc3cc(C#CCC(C)C)ccc3S(=O)(=O)N([C@H](C)CO)C[C@@H]2C)cc1	-1	-66	104*	101*	92	27	63*
O=C(O)C[C@H]1CC[C@@H](NC(=O)Nc2cc(F)ccc2F)[C@@H](CO)O1	3	-1	nt	nt	nt	nt	nt
CNC[C@H]1Oc2ccc(NC(=O)CCC(F)(F)F)cc2CC(=O)N([C@H](C)CO)C[C@@H]1C	1	0	30	nt	nt	nt	nt
Cc1ccc(S(=O)(=O)N(C)C[C@@H]2OCCCC[C@H](C)Oc3ccc(NC(=O)Cc4ccccc4)cc3C(=O)N([C@@H](C)CO)C[C@H]2C)cc1	nt	-79	58	nt	nt	nt	nt
C[C@@H]1CN([C@H](C)CO)C(=O)c2cc(-c3ccc(F)cc3)cnc2O[C@@H]1CN(C)C(=O)c1ccccn1	-1	19	12	nt	nt	nt	nt
COc1ccc(CN(C)C[C@@H]2OCCCC[C@@H](C)Oc3ccc(NS(=O)(=O)c4ccc(C)cc4)cc3C(=O)N([C@H](C)CO)C[C@H]2C)cc1	nt	-61	nt	nt	nt	nt	nt
C[C@@H]1CN([C@H](C)CO)S(=O)(=O)c2ccc(-c3cccc(F)c3)cc2O[C@H]1CN(C)C(=O)c1cccc(F)c1	8	-57	83	nt	nt	nt	nt
C[C@H](CO)N1C[C@H](C)[C@H](CN(C)S(C)(=O)=O)Oc2cc(-c3ccccc3)ccc2S1(=O)=O	-2	-8	24	nt	nt	nt	nt
CN(C)C(=O)c1ccc(-c2ccc3c(c2)[C@@H]2[C@@H](CCN2C(=O)C2CCOCC2)[C@H](CO)N3C)cc1	6	-15	97*	106*	40	-5	11
C[C@@H]1CCCCO[C@H](CN(C)Cc2ccc(C(F)(F)F)cc2)[C@H](C)CN([C@H](C)CO)C(=O)c2cc(NC(=O)C3CCCCC3)ccc2O1	-1	-37	?	96*	110*	-3	14
COc1cccc(S(=O)(=O)N[C@@H]2CC[C@@H](CCn3cc(-c4ccccc4OC)nn3)O[C@H]2CO)c1	-3	-48	-1	nt	nt	nt	nt
CNC[C@H]1Oc2ncc(C#CCC(C)C)cc2C(=O)N([C@H](C)CO)C[C@H]1C	4	-57	105*	106*	89	5	22
C[C@@H]1CCCCO[C@@H](CN(C)C(=O)Nc2ccc(F)cc2)[C@H](C)CN([C@@H](C)CO)C(=O)c2cc(N(C)C)ccc2O1	1	-70	54	nt	nt	nt	nt
CN1c2ccc(-c3cccc(F)c3)cc2[C@H]2[C@H](CCN2C(=O)Cc2cccnc2)[C@H]1CO	4	8	84	nt	nt	nt	nt
CO[C@H]1CN(C)C(=O)c2ccc(NS(=O)(=O)c3ccc(C)cc3)cc2OC[C@@H](C)N(Cc2nccs2)C[C@@H]1C	nt	1	1	nt	nt	nt	nt
CCCC(=O)Nc1ccc2c(c1)OC[C@@H](C)N(C(=O)c1ccccc1F)C[C@@H](C)[C@H](OC)CN(C)C2=O	nt	nt	35	nt	nt	nt	nt
CCCNC(=O)N1[C@H](C#N)[C@H](c2ccccc2-c2cccc(OC)c2)[C@@H]1CO	1	-19	nt	nt	nt	nt	nt
Cc1ccc(S(=O)(=O)Nc2ccc3c(c2)C(=O)N([C@H](C)CO)C[C@H](C)[C@H](CN(C)S(=O)(=O)c2ccccc2)OCCCC[C@@H](C)O3)cc1	-3	-34	45	nt	nt	nt	nt
O=S(=O)(c1ccccc1F)N1CCCCN2[C@H](C1)[C@H](c1ccc(-c3cccnc3)cc1)[C@@H]2CO	-4	24	100*	98*	19	16	12
SMILES	C diff growth	Pf Dd2 growth	T cruzi growth-1	T cruzi growth-2	T cruzi growth-3	NIH3T3 tox	NIH3T3 tox 2
C[C@@H]1CN([C@@H](C)CO)C(=O)c2cc(NS(=O)(=O)c3ccc(Cl)cc3)ccc2O[C@@H](C)CCCCO[C@H]1CN(C)Cc1ccncc1	-7	-7	?	102*	38	-12	16
O=C(Nc1cccc(F)c1)N1CCCCN2[C@H](CO)[C@@H](c3ccc(C#Cc4ccccc4)cc3)[C@@H]2C1	-3	-18	88	nt	nt	nt	nt
C[C@H]1CN([C@@H](C)CO)S(=O)(=O)c2ccc(C3=CCCC3)cc2O[C@@H]1CN(C)S(=O)(=O)c1ccc(F)cc1	8	-42	123*	97*	101*	45*	10
COc1ccccc1S(=O)(=O)Nc1ccc2c(c1)C(=O)N(C)C[C@H](OC)[C@H](C)CN[C@@H](C)CO2	nt	0	22	nt	nt	nt	nt
Cc1ccc(S(=O)(=O)N(C)C[C@@H]2Oc3ncc(C#Cc4ccc(C(F)(F)F)cc4)cc3C(=O)N([C@H](C)CO)C[C@@H]2C)cc1	nt	-45	?	89	112*	34	39*
COc1ccc(NC(=O)Nc2ccc3c(c2)C(=O)N([C@H](C)CO)C[C@@H](C)[C@H](CN(C)Cc2ccc(C(F)(F)F)cc2)OCCCC[C@@H](C)O3)cc1	-1	-20	71	nt	nt	nt	nt
COCC(=O)N1CC[C@@H]2[C@H]1c1cc(C#Cc3ccc(OC)cc3)ccc1N[C@@H]2CO	-20	-18	42	nt	nt	nt	nt
C[C@H]1CN([C@@H](C)CO)C(=O)CCCn2cc(nn2)CO[C@H]1CN(C)C(=O)Nc1ccccc1	nt	-8	47	nt	nt	nt	nt
C[C@H](CO)N1C[C@H](C)[C@H](CN(C)S(C)(=O)=O)Oc2ncc(C#Cc3cccc(F)c3)cc2C1=O	-5	-3	nt	nt	nt	nt	nt
CCC(=O)N1CCCCN2[C@H](CO)[C@@H](c3ccc(C#CCOC)cc3)[C@@H]2C1	-6	0	100*	1	22	-2	14
CCN(C[C@H]1N[C@H](CO)[C@H]1c1ccc(C2=CCCC2)cc1)C(=O)c1ccncc1	1	-62	104*	-13	-4	-14	20
